According to PubChem BioAssay AID504834 (National Center for Advancing Translational Sciences (NCATS), 2011):
The whole screen tested about 320,000 compounds, of which about 22,000 (6.9%) were called active. Where a call stands in place of a potency, no number is given. Inconclusive results (about 27%) are left out. This is one part of a sample in which actives are shown more often than they occur. The call rests on the fitted dose curve; in most records, active means well fitted inhibition curve with a large enough effect; inconclusive means small, poorly fitted or top-dose-only effect, or another doubt; inactive means no such curve, though single readings can be large or run the other way.

Experiment: Primary qHTS for delayed death inhibitors of the malarial parasite plastid, 96 hour incubation
Details: P. falciparum luciferase reporter growth; series mostly up to 28.7 µM
Summary of the method: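 Erythrocytes infected with luciferase-expressing P. falciparum were dispensed at 2% hematocrit and 0.05% parasitemia (final), then incubated with compounds 96 hours at 37 C in 5% CO2. Luminescence after detection reagent addition reported growth.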
Potency means the concentration at half of the fitted maximal effect.

| Compound | Potency |
| --- | --- |
| Cc1c2cnn(-c3ccccc3)c(=O)c2c(C)n1CCCC(=O)N1CCN(C)CC1 | 13.1 µM (active) |
| Cc1ccc(C(=O)CCC(=O)N(C)CC(=O)Nc2c(Cl)cccc2Cl)cc1 | inactive |
| N#Cc1cc([N+](=O)[O-])ccc1NCC1CCCO1 (centres undefined) | inactive |
| Cc1ccc(OCCOc2cccc(/C=N/NC(N)=O)c2)cc1 | inactive |
| CC(C)(C)c1ccc(C(CC(=O)O)NS(=O)(=O)Cc2ccccc2)cc1 (centres undefined) | inactive |
| O=C(CSc1n[nH]c(-c2cccs2)n1)N1CCCCC1 | inactive |
| CCCCc1ccc(NC(=S)NCCCN2CCOCC2)cc1 | inactive |
| COc1ccc(SC[C@H](Cc2ccccc2)N2CCN(CCc3ccccc3)CCC2=O)cc1 | 4.65 µM (active) |
| CCOC(=O)N1CCN(S(=O)(=O)c2ccc(OC)cc2)CC1 | inactive |
| CCN(CC)CCC(c1ccc2c(c1)OCO2)c1c(OC)cc(OC)c2c(-c3ccccc3)cc(=O)oc12 (centres undefined) | 5.22 µM (active) |
| Cc1cc(=O)oc2c(C(=O)c3ccccc3)c(OCC(N)=O)ccc12 | inactive |
| COc1ccc(CCNS(=O)(=O)c2cccc3cccnc23)cc1OC | inactive |
| COc1ccc(-c2[nH]nc3c2C(c2ccncc2)C(C#N)=C(N)O3)cc1 (centres undefined) | 4.65 µM (active) |
| CCN1C(=NCCc2cccnc2)N[C@@H](c2ccccc2)C(C(=O)OC)=C1C | inactive |
| CCOC(=O)N1CCN(C(=O)CN(c2ccc(C)c(C)c2)S(=O)(=O)c2ccccc2)CC1 | inactive |
| O=C(Cc1ccccc1F)NC1CCSc2ccccc21 (centres undefined) | inactive |
| O=C(O)c1cc(S(=O)(=O)N(Cc2ccccc2)c2ccccc2)ccc1Cl | inactive |
| CCCC1=Nc2cc(C(=O)NCc3ccco3)ccc2Sc2ccccc21 | 2.94 µM (active) |
| CC(=O)NN1C(=O)c2ccccc2NC1c1ccccc1 (centres undefined) | inactive |
| CCn1c(CC(=O)Nc2ccccc2C)nnc1SCC(=O)NC1=NCCS1 | inactive |
| CCOc1ccc(CCNC(=O)Nc2ccccc2)cc1OCC | inactive |
| O=C(NCCCN1CCOCC1)c1cc(-c2cccc(O)c2)on1 | inactive |
| COCCOC(=O)C1=C(C)NC(=O)NC1c1ccc(Cl)cc1 (centres undefined) | inactive |
| O=C(c1c(F)cccc1Cl)N1CCN(c2ccccn2)CC1 | inactive |
| CN1CCN(S(=O)(=O)c2ccc(Nc3ccc(F)cc3)nc2)CC1 | inactive |

| Compound | Potency |
| --- | --- |
| Cc1ccc(OCCNC(=O)CNC(=O)c2ccc(C)c(C)c2)cc1 | inactive |
| COc1cccc(C(C(=O)NC2CCCC2)N(C(=O)c2ccco2)c2cccc(C(C)=O)c2)c1OC (centres undefined) | inactive |
| COc1ccc(C(=O)NCC(=O)N/N=C/c2ccc([N+](=O)[O-])s2)cc1OC | inactive |
| COc1ccccc1NC(=O)CSc1nnc(C)n1CC1CCCO1 (centres undefined) | inactive |
| COC(=O)N/N=C/c1c[n+]([O-])c2ccccc2[n+]1[O-] | inactive |
| COc1ccccc1Oc1ccc(N2CC(C(=O)OCC(=O)c3ccc(F)cc3)CC2=O)cc1 (centres undefined) | inactive |
| O=C(COc1ccccc1)Nc1cc2c3c(c1)CC(=O)N3CCC2 | inactive |
| COc1ccc(Cn2c(O)c(/C=C3/C=CC=N3)c(=O)[nH]c2=O)cc1 | inactive |
| S=C(NCCCc1ccccc1)Nc1ccc(Br)cc1 | inactive |
| CCc1ccc2c(c1)C(c1ccc([N+](=O)[O-])cc1)=NNC(c1ccccc1)=N2 | inactive |
| Nc1nc(-c2ccccc2)cc(-c2ccccc2)n1 | inactive |
| CC1CN(C(=S)Nc2cccc(F)c2)CC(C)O1 (centres undefined) | inactive |
| COc1cccc2cc(-c3cc(=O)oc4cc(C)c(O)cc34)oc12 | 13.1 µM (active) |
| CCN(CC(=O)N1CCCC1)S(=O)(=O)c1ccc(F)cc1 | inactive |
| O=C(N/N=C/C=C/c1ccccc1)C1CC1(c1ccccc1)c1ccccc1 (centres undefined) | 10.4 µM (active) |
| Cn1cc(Cl)c(C(=O)NNC(=S)Nc2cccc(Cl)c2)n1 | inactive |
| Cc1c(Cl)cccc1NC(=O)NCc1ccc(C)n1C | inactive |
| CCN(CC)CCn1c2c(c(SCC(=O)Nc3ccc(C(C)C)cc3)nc1=O)CCC2 | 4.15 µM (active) |
| Cc1ccc(NC(=O)CCCNC(=O)c2ccc(Cl)cc2)cc1S(=O)(=O)N1CCOCC1 | inactive |
| COc1ccc(C(=O)/C=C/c2cccnc2)c(OC)c1 | inactive |
| CCc1nn(CC(=O)N2CCN(CC)CC2)c(=O)c2cccn12 | inactive |
| COc1ccc(CCn2c(=N)c(C(=O)NCc3ccco3)cc3c(=O)n4cccc(C)c4nc32)cc1 | 0.586 µM (active) |
| O=C(NCCN1CCOC1=O)C1CCC(=O)N(CCc2ccc(Cl)cc2)C1 (centres undefined) | inactive |
| Cc1cccc(C(=O)OCC(=O)Nc2ccc(F)cc2)c1 | inactive |
| CCOc1ccc(N(CC(=O)NCc2ccc(OC)cc2)S(=O)(=O)c2c(C)noc2C)cc1 | 9.28 µM (active) |

| Compound | Potency |
| --- | --- |
| COCc1c(C(=O)N/N=C(\C)c2ccncc2)nnn1-c1nonc1N | inactive |
| CCOc1ccc(N(CC)S(=O)(=O)c2cccc3nsnc23)cc1 | 6.57 µM (active) |
| CCn1ccnc1CNC(=O)CC1C(=O)NCCN1CCCc1ccccc1 (centres undefined) | inactive |
| CN(CCc1ccccn1)C(=O)c1ccc(OC2CCN(Cc3ccccn3)CC2)cc1 | inactive |
| Brc1ccc(OCCn2ccnc2)cc1 | inactive |
| CCCNC(=O)c1onc(CSc2ccc(F)cc2)c1C(=O)NC(C)C | 11.7 µM (active) |
| CCCc1cc(=O)n2[nH]c(C)c(-c3ccc(Cl)cc3)c2n1 | inactive |
| CC1C(=O)Nc2ccccc2N1C(=O)c1ccc(F)cc1F (centres undefined) | inactive |
| Cc1ccc(/C=C/C(=O)OCC(=O)Nc2cccnc2Cl)cc1 | inactive |
| CCc1c(C)c2ccc(OC3CCCCC3=O)cc2oc1=O (centres undefined) | inactive |
| CCCc1nnc(SCC(=O)Nc2ccc(C(=O)OCC)cc2)o1 | 0.147 µM (active) |
| O=C1CC[C@H](O)CCN1[C@H](CSc1ccc(Br)cc1)Cc1ccccc1 | inactive |
| CCn1c(-c2ccoc2C)n[nH]c1=S | inactive |
| Cc1cc(NC(=O)C(C)SCC(=O)Nc2ccccc2N2CCCCC2)no1 (centres undefined) | 9.28 µM (active) |
| CCOC(=O)C1=C(C)Nc2nc3ccccc3n2C1c1cccs1 (centres undefined) | inactive |
| CCOc1ccc(NC(=O)C/C(C)=N/NC(=O)Cc2cccs2)cc1 | inactive |
| CSCCC1NC2(C(=O)Nc3ccc(Cl)cc32)[C@@H]2C(=O)N(C3CCCC3)C(=O)[C@H]12 (some centres undefined) | 11.7 µM (active) |
| O=C(O)c1cccc(N=NN2CCCCCC2)c1 | inactive |
| O=C(/C=C/c1ccccc1[N+](=O)[O-])OCC(=O)N1CCCC1 | inactive |
| CC1CC(C)CN(C(=O)COC(=O)c2ccc3ncsc3c2)C1 (centres undefined) | inactive |
| COCCn1nnnc1C(c1ccccc1Cl)N1CCN(c2ccccc2OC)CC1 (centres undefined) | inactive |
| Cc1ccc(S(=O)(=O)Nc2nc(CN3CCOCC3)nc3sc(C)c(C)c23)cc1 | inactive |
| O=C(Cc1cccc2ccccc12)NCCC1=CCCCC1 | inactive |
| N#Cc1cccc(CN2CCC(=O)N([C@H](CO)c3ccccc3)CC2)c1 | inactive |
| O=S(=O)(Nc1ccc(Cl)cn1)c1cnc(Cl)c(Br)c1 | inactive |

| Compound | Potency |
| --- | --- |
| CCCC1C(=O)N2C(N(C)C)=Nc3ccc(C)cc3N2C1=O (centres undefined) | inactive |
| O=C(Cc1cccc2ccccc12)Nc1ccc2oc(-c3ccccc3)nc2c1 | inactive |
| COCCCN1C(=O)C(=O)/C(=C(/O)c2ccc(S(=O)(=O)N3CCOCC3)cc2)C1c1ccc(F)cc1 (centres undefined) | inactive |
| Cc1nc2ccccc2nc1N/N=C/c1ccc(O)cc1O | 2.94 µM (active) |
| O=S(=O)(NC1CC2CCC1C2)c1ccc(Cl)cc1 (centres undefined) | inactive |
| Nc1nnc(SCC(=O)NC2CCCc3ccccc32)s1 (centres undefined) | inactive |
| CCn1cc(C(=O)N[C@@H](C)C(=O)NCCO)c(=O)c2cc3c(cc21)OCO3 | inactive |
| Cc1cc(NC(=O)CSCc2nc(-c3cccc(Cl)c3)oc2C)no1 | 11.7 µM (active) |
| COc1ccc(NS(=O)(=O)c2cccc3nsnc23)cc1Cl | inactive |
| O=C1CCC([N+](=O)[O-])C(c2ccccc2Br)N1 (centres undefined) | inactive |
| CC(C)n1c(COc2ccccc2)nc2ccccc21 | inactive |
| COC(=O)[C@@H](Cc1ccccc1)NC(=O)NCCc1ccccc1 | inactive |
| O=C(CCn1c(SCC(=O)c2ccccc2)nc2ccccc2c1=O)NCc1ccc(F)cc1 | inactive |
| CN(C)S(=O)(=O)c1ccc(C(=O)NCC(C)(C)N2CCOCC2)cc1 | inactive |
| O=C(NCCS(=O)(=O)NCc1ccc(Cl)cc1)c1ccccc1 | inactive |
| CCCCCCCN=C(C)c1ccccc1O | inactive |
| COc1cccc(C(=O)Nc2nnc(S(=O)(=O)N(C)c3ccccc3)s2)c1 | inactive |
| Cc1c(NC(=S)Nc2ccccc2)c(=O)n(-c2ccccc2)n1C | inactive |
| O=C(CSc1ncnc2c1oc1ccccc12)NC1CCCC1 | inactive |
| Cc1cccc(N2CC(C(=O)Nc3ccccc3N3CCCC3)CC2=O)c1C (centres undefined) | 5.22 µM (active) |
| Cc1ccc(S(=O)(=O)N(Cc2cccc([N+](=O)[O-])c2)C(=O)N2CCN(C)CC2)cc1 | inactive |
| CC1COc2ccccc2N1C(=O)c1ccc(F)cc1 (centres undefined) | inactive |
| Cc1cc(C)c(S(=O)(=O)N(C)CC(=O)NCC2CCCO2)c(C)c1 (centres undefined) | inactive |
| CCCCOc1ccc(CSC(=N)N)cc1[N+](=O)[O-] | 2.33 µM (active) |
